DAX1 inh-1: DAX1 (NR0B1) inhibitors, primary screen, cell-based, HEK293, Gal4-DAX1, luciferase luminescence. Nuclear receptor subfamily 0 group B member 1 (Homo sapiens), P51843. inhibition, % at 6.75 µM. hit rate 0.99% among 340,000. AID 504766, 2011. HEK293 Gal4-DAX1 luciferase reporter;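 active = inhibition above the mean over all tested compounds plus 3 SD, cut at about 4.2% in these data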;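 also: 0% = DAX1-transfected cells with DMSO and 100% = empty-vector control cells with DMSO; inhibition shows as a rise in luminescence from relieved DAX1 repression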
DAX1 inh-2: DAX1 (NR0B1) inhibitors on StAR promoter, primary screen, cell-based, luminescence, SF-1 (NR5A1), full-length DAX-1 | hit rate 1.1% among 370,000 | HEK293T StAR-luciferase reporter, SF-1/DAX-1 repression relief | AID 652010, 2013 | inhibition, % at 6.8 µM;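 active = inhibition above the mean over all tested compounds plus 3 SD, cut at about 3.6% in these data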;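 also: 0% = DAX-1 cells with DMSO and 100% = cells lacking DAX-1 with DMSO; higher inhibition means more luminescence from relief of DAX-1 repression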
hgDAF-12 ag: H. glycines DAF-12 receptor agonists, primary screen, cell-based, luminescence, HEK293, GAL4 fusion, UAS-luciferase | Nuclear hormone receptor DAF-12 (Heterodera glycines), GAL4 fusion | HEK293 GAL4-hgDAF12 UAS-luciferase reporter, agonist luminescence; normalized to butyrate control | activation, % at 6.8 µM | hit rate 1.8% among 370,000 | AID 687014, 2013;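 active = activation above a cutoff set at the mean of all screened compounds plus 3 SD, cut at about 10% in these data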;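 also: 0% = DMSO wells and 100% = sodium butyrate wells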
ssDAF-12 act: S. stercoralis DAF-12 nuclear receptor activators, primary screen, cell-based, luminescence, HEK293, GRIP1 co-expression, lit1-tk-luc | Nuclear hormone receptor DAF-12 (Strongyloides stercoralis) | HEK293 ssDAF-12/GRIP1 lit1-tk-luc reporter; % of 3 µM dafachronic acid response | activation, % at 6.8 µM | hit rate 1% among 370,000;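 active = activation above the mean over all tested compounds plus 3 SD, cut at about 0.9% in these data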;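 also: 0% = DMSO-only wells and 100% = 3 µM delta7-dafachronic acid wells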
NR1D1 modulator: modulators of Rev-erb alpha DNA binding, primary screen, biochemical, FITC-DNA, fluorescence polarization, uHTS; AID 1259318, 2017; activity, % at 10 µM; hit rate 0.79% among 370,000; Nuclear receptor subfamily 1 group D member 1 (Homo sapiens), P20393; Rev-erbα–FITC-DNA binding, 90 min;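 active = activity above about 14%, limit read from the data; passing the limit was not always enough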;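 also: 0% = DMSO wells with 35 nM protein and 100% = DMSO wells with 750 nM protein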
Target sequence (P20393 whole entry, looked up): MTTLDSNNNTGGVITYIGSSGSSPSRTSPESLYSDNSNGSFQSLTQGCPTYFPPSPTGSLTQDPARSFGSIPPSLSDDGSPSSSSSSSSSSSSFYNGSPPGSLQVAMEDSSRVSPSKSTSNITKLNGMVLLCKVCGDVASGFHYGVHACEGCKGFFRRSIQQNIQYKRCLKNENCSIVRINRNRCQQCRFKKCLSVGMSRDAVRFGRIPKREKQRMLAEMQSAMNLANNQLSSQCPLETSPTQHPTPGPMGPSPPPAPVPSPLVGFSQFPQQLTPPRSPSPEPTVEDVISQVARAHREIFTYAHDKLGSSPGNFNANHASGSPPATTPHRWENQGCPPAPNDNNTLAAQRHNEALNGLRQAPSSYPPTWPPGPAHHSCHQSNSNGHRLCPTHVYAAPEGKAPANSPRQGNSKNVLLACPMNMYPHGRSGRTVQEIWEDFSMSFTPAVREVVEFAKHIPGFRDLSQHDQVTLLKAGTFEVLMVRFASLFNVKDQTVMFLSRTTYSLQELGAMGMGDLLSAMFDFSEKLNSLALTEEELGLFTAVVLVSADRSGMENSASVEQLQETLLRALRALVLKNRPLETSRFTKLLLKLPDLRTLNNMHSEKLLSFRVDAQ
hcDAF12 agonist: H. contortus DAF-12 nuclear receptor activators, primary screen, cell-based, luminescence, HEK293, lit1-tk-luc reporter | HEK293 hcDAF-12 lit1-tk-luc reporter; 0% DMSO, 100% Δ7-dafachronic acid | activation, % at 6.8 µM | hit rate 1.4% among 370,000 | AID 652067, 2013;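 active = activation above the mean of all tested compounds plus 3 SD, cut at about 5.5% in these data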;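 also: 100% = response to 3 µM Δ7-dafachronic acid high control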
Rev-erbA confirm: modulators of Rev-erb alpha DNA binding, confirmation, biochemical, FITC-DNA, fluorescence polarization, single point; shares compounds with NR1D1 modulator; 90 min; activation, % at 25 µM; hit rate 61% among 3,000; AID 1259319, 2017;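 active = activation at or above a set limit, or at least 3 SD above the negative control mean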;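 also: 0% = 35 nM protein with DMSO and 100% = 750 nM protein high control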
RORg counter: modulation of RORgamma DNA binding, dose response, counter-screen for Rev-erb alpha modulator project, biochemical, fluorescence polarization, FITC-DNA; shares compounds with NR1D1 modulator; purified RORgamma protein-FITC-DNA binding; IC50, µM; hit rate 8% among 910; AID 1259320, 2017;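 active = Compounds whose fitted half-maximal concentration for disrupting protein-DNA binding is below 10 micromolar; the record names Rev-erb in its text, so the target is in doubt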
Active calls of the source: *; x = no result shown. Shown are actives, neighbours in structure and some others; about 4.8% of the full set was active somewhere.

SMILES	DAX1 inh-1	DAX1 inh-2	hgDAF-12 ag	ssDAF-12 act	NR1D1 modulator	hcDAF12 agonist	Rev-erbA confirm	others
CCN(CC)C(=O)CC[C@H]1CC[C@]2(CCCN(S(=O)(=O)c3ccccc3)C2)O1	x	-1.4	0.0	-2.0	1.5	-3.0	x
COc1ccc(C(C)=O)cc1CSc1nc2ccccc2c(=O)n1-c1cccc(C)c1	-0.1	-0.2	-2.5	-0.8	38.8*	-2.0	36.0*	RORg counter=9.42*
O=C(CSc1nnc(SCC(=O)c2ccco2)s1)c1ccco1	-0.6	-1.0	-0.7	0.3	-3.9	1.6	x
Cc1ccn(CC(=O)N2CCCC(C(=O)c3cccc4ccccc34)C2)n1 (stereo not drawn)	-0.7	0.0	2.5	-1.6	0.3	-1.8	x
CCC/C=N/Nc1nc2ccccc2s1	1.9	1.1	-7.7	-1.6	4.9	5.5	x
Cc1cccc(CN2[C@@H](C)[C@H](c3ccccc3)Oc3cc(Br)ccc3S2(=O)=O)c1	x	-1.0	3.3	-1.0	10.2	-0.9	x
Cc1cc2cc(CN(Cc3ccco3)C(=O)C3CCCCC3)c(=O)[nH]c2cc1C	-0.4	0.2	-1.1	-1.2	43.1*	-1.3	43.8*
CC(C)(C)c1nc(SCC(=O)Nc2ccc3c(c2)OCCO3)c2ccccc2n1	0.0	-1.6	4.9	-0.8	73.1*	0.1	35.4*	RORg counter=3.01*
COc1cccc(-n2nnc3c(=O)n(CC(=O)Nc4ccccc4C)cnc32)c1	0.3	-0.6	-2.9	-1.2	23.3*	-1.7	4.8
N#Cc1cnn2c1nc(N1CCCCC1)c1ccccc12	0.6	1.1	1.4	-0.8	31.9*	-1.8	3.5
c1ccc(Cc2cnc(N3CCN(Cc4cccc(-c5ccsc5)n4)CC3)nc2)cc1	x	-4.8	-5.0	-1.7	-3.0	-2.3	x
CC(C)C[C@H](NC1(C(=O)NC2CCCCC2)CCN(C)CC1)C(=O)NCC(c1ccccc1)c1ccccc1	x	x	3.5	-0.7	-4.6	1.3	x
Cc1ccc(OCCn2c(NC(=O)c3ccco3)nc3ccccc32)cc1	-0.7	-0.7	-0.4	-1.2	29.8*	-0.2	12.7
Cc1ccc(Cn2cc(CN3[C@H](CC(C)C)COc4cc(Br)ccc4S3(=O)=O)nn2)cc1	x	0.8	-1.3	-0.1	-0.6	0.5	x
Cc1cc(=O)c2ccccc2s1	0.7	-0.5	0.6	-1.3	-0.7	0.2	x
COC(CNC(=O)c1ccc2c(=O)n(Cc3ccc(Cl)cc3)c(=S)[nH]c2c1)OC	-1.3	-0.4	-1.7	-1.0	28.6*	0.0	11.7
CCOC(=O)/C(C#N)=C/c1cc2ccccc2nc1N1CCCCC1	-2.2	-0.5	0.9	-1.7	43.3*	1.4	43.0*	RORg counter=>40
COc1c(C)c2c(c(O)c1C/C=C(\C)CCC(=O)OCCN1CCOCC1)C(=O)OC2	x	x	x	x	3.9	x	x
COc1cccc(CC(=O)Nc2sc3c(c2C(N)=O)CCCC3)c1	0.8	0.2	2.2	-0.8	29.4*	-2.9	1.9
Cc1coc2cc3oc(=O)c(Cc4ccccc4)c(C)c3cc12	0.6	0.1	-0.2	0.4	32.1*	-0.2	42.6*	RORg counter=>40
COC(=O)C1=C(C)N(C)C(=NCc2ccc3c(c2)OCO3)NC1c1ccc(C(F)(F)F)cc1 (stereo not drawn)	x	-0.1	1.3	-0.3	-2.7	-0.3	x

Screening data from PubChem BioAssay.
